Measurements from PubChem BioAssay AID1508600 (Functional Genomics Laboratory (NCATS/FGL), 2020).
Screen size: about 53,000 sequences; about 3,700 (7%) were called active.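 Rule for the calls: active = gene knockdowns whose robust z-score for IL-1 alpha signal is at least 2 or at most -2, so actives lie on both sides; inactive = the rest.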 This excerpt belongs to a sample that is enriched for actives.

Assay: Components of the Cytosolic LPS Sensing Pathway: Gene Identification via Genome-wide siRNA Screen
Conditions: RAW264.7 macrophages, IL-1a HTRF, actives lie on both sides, screened at 100 nM (by protocol), cells primed 5 h with Pam3CSK4 first
Source text: Non-canonical inflammasome activation by cytosolic LPS is a critical component of the host response to Gram-negative bacterial infection, however we lack a comprehensive understanding of the cellular processes that control this pathway. Here we describe a genome-wide siRNA screen to identify genes regulating the mouse macrophage IL-1 alpha response to cytosolic LPS.
RAW264.7 cells were maintained in complete DMEM media, comprising DMEM with 4.5 g/L glucose, 10% FBS (Gemini Bio-Products, West Sacramento, CA), 2 mM Glutamine (Lonza) and 20 mM HEPES (Lonza), hereafter complete DMEM.
The RNAi screen was conducted in 384-well format using the Ambion Silencer Mouse Genome siRNA Library (#4391425), which consists of three unique, nonoverlapping, nonpooled siRNAs for each of 17,000 gene targets. siRNA reagents ([…]) were stamped into 384-well white flat-bottom microplates (Corning, 3570) using a Velocity11 VPrep liquid handling system (Agilent) integrated into a BioCel robotic platform (Agilent) in columns 1-22, leaving columns 23-24 empty for negative (Ambion, Negative control #1) and positive (mouse Casp4) controls, respectively. The median value of each plate's negative control column was used to normalize sample wells, and the positive control was used to assess transfection efficiency and assay performance.
Lipofectamine RNAiMAX Transfection Reagent ([…]; Invitrogen) was added in […] serum-free, antibiotic-free media to plate wells using a Thermo Scientific Matrix WellMate and Microplate Stacker. Plates were incubated for 45 min at room temperature to allow for the sufficient formation of siRNA-lipid complexes. Cells were seeded at a density of 1x10^4 cells per well in 20 microL media containing 20% (vol/vol) FBS without antibiotics. The final concentration of siRNA in each well was 100 nM. Cells were cultured for 48h at 37 degrees C in 5% CO2 before addition of […] of TLR ligand Pam3CSK4 for 5 hours. The medium was then removed, replaced with […] growth media and cell were transfected with […] of LipidA and TransIT-TKO (Mirus) for 24 hour. At the end of the LipidA treatment, […] of supernatant was transferred to a 384 Greiner Bio-one non-binding low volume plate and […] of IL-1a HTRF reagent (Cisbio, 62MIL1APEH) was added and incubated at room temperature overnight. The plates were read on an EnVision plate reader (PerkinElmer). Cell viability was measured by adding 20ul Cell Titer Glo to the original plate and running a luminescence read on the EnVision. The quantified IL-1a signal for each siRNA gene-targeted well was divided by the median of the negative control wells and multiplied by 100 to achieve a negative control normalized value for each well/siRNA. This normalized value was then used to generate a robust z-score by first taking the log of each value and then by subtracting the median and dividing by the […].

Sequence	z-score
CGUCCCUAGUAUAAAAAGATT against Cxxc5	-0.273 (inactive)
GGAGUUUCAGCAGUCGUGATT against Prkrip1	-0.94 (inactive)
GCUCAGAGCAUGUUGGUGGTT against Dstyk	-0.805 (inactive)
GGUCCAAAGAAAGACCCAUTT against Cypt4	-0.131 (inactive)
GCUCUGUUCACCUACCCGATT against Anapc16	0.264 (inactive)
GGUGCUGAGCAUGGUGUUATT against Spag4	3.17 (active)
CGAUACAGGACCGAAGGAGTT against Fhad1	-0.196 (inactive)
GGCUAGAGAAAUAGUGUUGTT against Reep1	0.218 (inactive)
GGAGAAGCUAAGAAACGAGTT against Acyp2	-0.696 (inactive)
GGGAGCUGUUAACCUCAUCTT against Mthfr	3.34 (active)
CCCACUACUGUAAGACAUGTT against Trim46	0.614 (inactive)
GCCCAUGUAUCCAAAAGAATT against Cnmd	-1.59 (inactive)
CCCUCAACCUCCAACCACATT against Ceacam1	-2.15 (active)
GGUAUCAACAUCACGAUUCTT against Mrgpra1	0.487 (inactive)
GGCGGAACACAUGACUAGGTT against Ilf3	0.189 (inactive)
GGGCUAUUAAAUGAUUUCATT against Pax1	5 (active)
GGAAAAGCAAGAGGAAAGATT against Ifnb1	2.39 (active)
GUCGCAUCUCCAAAAAUGGTT against Olfr340	-1.46 (inactive)
GGGAACAGCAUGAAGGAAGTT against Krt78	0.688 (inactive)
GGACCACCGUGAUCAACAUTT against Ifitm2	0.215 (inactive)
GCCGAUUCAAUACUGUGACTT against Rnf149	-0.649 (inactive)
GGGCCUGAUCUACCUGUUUTT against Slc6a18	0.255 (inactive)

Sequence	z-score
GGUCAGAAGAGUUUGCUAATT against Sgms2	0.552 (inactive)
GGGCUGAAGAUGACUUCAATT against Topors	5.91 (active)
CGGCAAGCCCAAAAAGGUCTT against Dlx3	-2.34 (active)
CCUUGAUACCUUUCCAUGUTT against 9130008F23Rik	-0.68 (inactive)
CGGUACAAAUGAUUUCUGATT against Pcolce2	2.04 (active)
GGUUCAGAAUCAAUACGAGTT against Krt2	-0.909 (inactive)
GGGAAGCUAAUAAAAGCACTT against Rgs20	-0.902 (inactive)
GGAGUUUGGGAACACUUUGTT against Apoc1	0.617 (inactive)
GCUUUGGCUCAAAGCACGUTT against Mcm3	1.93 (inactive)
CCAAGUAAUUCCUACUACUTT against Olfr1100	-0.25 (inactive)
GGAGCCAGUCCAAAUUGCATT against Il13ra1	0.561 (inactive)
GGGCAAACUCUAGAGCUACTT against Pdgfrl	-0.0578 (inactive)
GGAUGAACCACCAUAUGUGTT against Olfr1188	4.69 (active)
GGCAACAUGACAAUUGUGGTT against Olfr1215	-0.00863 (inactive)
GGAGUAUGAAUUUGUGACUTT against Arhgdig	-0.526 (inactive)
GGCAUUUCUGUUCUGUAAGTT against Sh3bgrl	-0.783 (inactive)
CCCACAGCUCUGACAUUUUTT against Fbxo6	-0.315 (inactive)
GCUGGUAAACAUAGGUGGCTT against C1qtnf4	2.18 (active)
GGCUCACACUCCUGUUAAUTT against Fam20c	-1.02 (inactive)
GGUCUUCAACCCUGUUUGGTT against Gpsm3	0.329 (inactive)
CCUCUACAAUGUAACCAACTT against Kir3dl2	-0.183 (inactive)
GCCCGAUUAAAAUAAAUUGTT against Arih2	0.636 (inactive)

Sequence	z-score
GGUAGAGAGCUCAACAGGGTT against Klrb1c	0.287 (inactive)
CCACUUCCAUAGAGAUUUUTT against Tmx3	2.93 (active)
GGAGAUUGUUGACCUGGUCTT against Tuba3b	2.03 (active)
CGGUACAUCAUUGCUGUCATT against Slc17a8	-2.22 (active)
GGUUGAUUCUUAAAUUGUGTT against Slc6a5	0.331 (inactive)
CCAAAAGGUUCGAGUUUCATT against Padi4	1.57 (inactive)
GCUUACAGCACAACAACAUTT against Ubap1	-0.00967 (inactive)
GCAAUCUCUCCUUUUGUGATT against Olfr1128	0.426 (inactive)
GGAAUACCACAUGCUUUUGTT against Ldah	-0.288 (inactive)
CGGCUUGCUACUUUGGAACTT against Gda	2.55 (active)
CCAUUAUUGGCCCAUGCUCTT against Babam1	-2.75 (active)
GGAAGCAAAAUAAAGAAACTT against Myo1e	0.109 (inactive)
CGGAUUACAAACCAUAAAATT against Mex3b	-0.497 (inactive)
GGAAGGAAAUGUGUGAAAUTT against 4930555G01Rik	-0.194 (inactive)
GCUAAGGACUCAGCAAAACTT against Coq5	0.733 (inactive)
GGAAACCAAAGAUAAACUCTT against Ccdc186	0.726 (inactive)
GAUGUGUUAACUACACCGATT against Pyy	0.983 (inactive)
GCCCAGAAUAGACAAACCGTT against Wfdc15b	-1.95 (inactive)
GGCUGUGGUGAAGACUUUCTT against Cd81	-1.06 (inactive)
GGUUCAGUUUGCCAAAGACTT against Elfn1	1.45 (inactive)
CGAUUGAUGAAUCUGGUUCTT against Racgap1	-0.31 (inactive)
GGUCUUCAGCACCUUUGAATT against Ccl2	-0.903 (inactive)

Sequence	z-score
GCAUAUCGCUUUUGUGAGCTT against E2f6	2.31 (active)
GGUUUGGCAGAAGUGCAUGTT against Npff	-0.801 (inactive)
GCAUGGUAUUAGAUGAUGATT against Nexn	-1.69 (inactive)
GGACUUAACUAGUUGACAATT against Pclaf	-1.06 (inactive)
GAUGGUCAUUGAUGUCCUUTT against Rps24	-0.694 (inactive)
GCCUAUGCAGCUCUCUCUGTT against Acat3	0.772 (inactive)
GGACAAUCAGUACCUUAACTT against Tex9	-0.375 (inactive)
CCACCUGUGCUACCACUUATT against Rexo4	-2.34 (active)
GCAGUUGUCACUGGCAAGUTT against Aqp2	2.21 (active)
GGAUGUCUACUGGAAUGUUTT against Pigv	-1.16 (inactive)
GGGCAAGAUGGUCAGUAGATT against Tpt1	0.627 (inactive)
CCAAACUUACAAAUAUGCGTT against Sgpp1	1.35 (inactive)
GUACGUCAAGAGCCUGCGUTT against Fam110a	-2.65 (active)
GGUCGCUGGAGACCUUAGUTT against Hjurp	-1.88 (inactive)
GGAUAACUGCUUCAUUUCCTT against Agbl1	0.62 (inactive)
GCCAGUGGAUGUUCAGAAUTT against Ccdc73	0.019 (inactive)
GGAAAAUCUUAGGAAGAUGTT against Elf4	-0.39 (inactive)
GCCUUAGGCAUUUAGAUUUTT against Zbed4	1.33 (inactive)
GCCGCUUAAGAGGGAUUAUTT against Mrpl15	-0.394 (inactive)
GCACAUUGGGAUAGCUGCATT against Trim65	1.48 (inactive)
GCAAGGUCAAUCAAUCGUATT against Taar1	0.548 (inactive)
CCCAUUCACUCAUCACAUGTT against F630003A18Rik	-1.4 (inactive)

Sequence	z-score
GGAAAUAAUGUUACUGACATT against Zfp445	-0.178 (inactive)
GGCACCUGUUAAAAAUGAATT against Prag1	-0.771 (inactive)
GCAGACAAUAUCUCUGAAUTT against Olfr459	-0.942 (inactive)
GCUUCUAGCCUGUAUUGCCTT against Rps8	0.31 (inactive)
GGCUCAGUACUUUCUAAAATT against Vmn1r72	-0.637 (inactive)
CCGAAGGACAGUGUUUAUUTT against Mfsd11	0.212 (inactive)
GGCCUCAAUGCAGUAUCAATT against Shisal2b	0.773 (inactive)
GGAGCUGGAGAAGUUACUUTT against Amigo3	2.06 (active)
GGGACAAUUGGAAAGGCGATT against Wdr55	0.507 (inactive)
CCAAACACUAUGUGACAAGTT against Trim8	-0.626 (inactive)
GCUCCUACUGUCCAGCAAUTT against Dusp18	-0.642 (inactive)
GGAACUUAAGAACUUUCUATT against Calb1	2.3 (active)
GGCCUUUACGUCUUCCUAGTT against Zdhhc12	-1.19 (inactive)
CGUAUUGUUUCCUAGCACATT against Arhgef38	2.08 (active)
GGUUUCAUGAAAGAGGAGCTT against Cbs	-0.926 (inactive)
CCUACCCGAUUAUUCUUACTT against C2cd2l	0.125 (inactive)
GCGAGAUGCCAACAAACUGTT against Pacs1	0.678 (inactive)
GGGAGUUGAGAAGACAUAATT against Lim2	0.223 (inactive)
GGCUUUCACGCUUUGACAATT against Ap1m2	0.209 (inactive)
GCAAUCACCAAAUCACUAGTT against Fstl1	-0.123 (inactive)
